The values below come from ChEMBL document CHEMBL3988442, “University of Dundee, Small-Polar-MMV Screening Library” (2021).

Common to all, as to parameters: scale not given: direction of the effect not stated beside the values
Experiment [1] concerns the target Protein translocase subunit SecA (Escherichia coli (strain K12)) (UniProt P10408). The experiment in a line: Assay to Identify E. coli SecA ATPase Inhibitors. Format: functional. The settings on record: 30 µM.
The target in experiment [2] is T1, Ubiquitin-activating enzyme e1, putative (Leishmania donovani (strain BPK282A1)) (UniProt E9BSI1).
T1 sequence (whole entry): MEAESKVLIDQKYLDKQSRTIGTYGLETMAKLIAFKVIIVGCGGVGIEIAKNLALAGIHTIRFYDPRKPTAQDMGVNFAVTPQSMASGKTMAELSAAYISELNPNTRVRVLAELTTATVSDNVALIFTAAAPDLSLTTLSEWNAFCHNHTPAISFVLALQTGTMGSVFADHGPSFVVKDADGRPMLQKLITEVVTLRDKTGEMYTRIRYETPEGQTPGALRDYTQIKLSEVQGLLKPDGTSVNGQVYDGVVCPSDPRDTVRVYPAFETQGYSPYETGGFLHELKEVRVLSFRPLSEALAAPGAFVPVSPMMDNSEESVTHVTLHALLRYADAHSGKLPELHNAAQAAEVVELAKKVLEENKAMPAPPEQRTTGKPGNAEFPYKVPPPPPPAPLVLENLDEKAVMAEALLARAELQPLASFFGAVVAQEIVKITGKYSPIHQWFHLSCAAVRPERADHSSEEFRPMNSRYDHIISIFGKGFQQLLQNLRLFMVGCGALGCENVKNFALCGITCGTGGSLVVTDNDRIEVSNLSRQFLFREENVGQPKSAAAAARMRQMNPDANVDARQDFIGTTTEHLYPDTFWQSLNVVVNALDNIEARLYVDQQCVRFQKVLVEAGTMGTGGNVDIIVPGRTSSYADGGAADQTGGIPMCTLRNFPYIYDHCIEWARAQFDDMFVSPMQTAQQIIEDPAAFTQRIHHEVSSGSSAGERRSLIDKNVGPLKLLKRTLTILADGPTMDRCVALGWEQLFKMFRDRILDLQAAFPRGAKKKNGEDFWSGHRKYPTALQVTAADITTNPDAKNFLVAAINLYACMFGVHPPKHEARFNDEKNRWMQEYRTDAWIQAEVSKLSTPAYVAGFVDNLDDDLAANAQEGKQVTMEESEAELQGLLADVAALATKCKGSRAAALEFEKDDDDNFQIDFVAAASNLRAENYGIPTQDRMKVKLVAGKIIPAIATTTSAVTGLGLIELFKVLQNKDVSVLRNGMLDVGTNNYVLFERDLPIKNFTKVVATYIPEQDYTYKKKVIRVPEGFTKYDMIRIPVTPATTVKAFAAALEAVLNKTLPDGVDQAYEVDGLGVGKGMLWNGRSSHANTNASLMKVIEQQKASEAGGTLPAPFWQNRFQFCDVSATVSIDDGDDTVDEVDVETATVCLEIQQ
Briefly: Leishmania donovani Ubiquitin Activating Enzyme (LdE1). Type of experiment: functional. The following applies: 30 µM.

The target of experiment [3] is Sialic acid-binding Ig-like lectin 9 (Homo sapiens) (UniProt Q9Y336). The experiment in a line: Hs-Siglec9 ALPHAscreen SOP 20170721. The settings on record: 10 µM.
Chain of Sialic acid-binding Ig-like lectin 9 (Homo sapiens) (Q9Y336 whole entry): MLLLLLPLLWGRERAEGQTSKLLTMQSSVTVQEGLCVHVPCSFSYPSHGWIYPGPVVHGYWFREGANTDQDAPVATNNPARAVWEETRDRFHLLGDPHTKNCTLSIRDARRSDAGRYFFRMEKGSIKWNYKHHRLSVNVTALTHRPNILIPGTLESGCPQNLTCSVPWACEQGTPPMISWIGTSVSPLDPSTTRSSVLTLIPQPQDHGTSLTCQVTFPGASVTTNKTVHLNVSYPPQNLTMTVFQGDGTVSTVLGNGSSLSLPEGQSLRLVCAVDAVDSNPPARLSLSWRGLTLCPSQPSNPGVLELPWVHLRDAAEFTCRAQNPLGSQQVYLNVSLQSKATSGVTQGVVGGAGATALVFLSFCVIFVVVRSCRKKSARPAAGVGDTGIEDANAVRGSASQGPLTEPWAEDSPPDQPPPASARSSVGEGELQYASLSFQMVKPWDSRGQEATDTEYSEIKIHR
A further experiment concerns Trypanosoma cruzi. The experiment in a line: Trypanosoma cruzi phosphomannomutase and mannose-1-phosphate guanylyltransferase assay. Type of experiment: functional. The settings on record: 10 µM.
Experiment [4] concerns the target T2, Arginase-2, mitochondrial (Homo sapiens) (UniProt P78540).
T2 sequence (whole entry): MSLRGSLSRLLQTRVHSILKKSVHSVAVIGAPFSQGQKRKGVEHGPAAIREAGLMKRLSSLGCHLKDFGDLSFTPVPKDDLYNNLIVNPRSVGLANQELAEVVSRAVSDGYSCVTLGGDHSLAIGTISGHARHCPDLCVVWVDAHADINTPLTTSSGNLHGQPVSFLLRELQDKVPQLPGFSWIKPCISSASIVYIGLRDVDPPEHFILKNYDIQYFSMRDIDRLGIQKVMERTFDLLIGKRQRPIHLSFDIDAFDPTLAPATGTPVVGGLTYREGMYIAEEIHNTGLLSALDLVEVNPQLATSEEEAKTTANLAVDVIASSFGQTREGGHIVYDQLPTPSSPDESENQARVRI
Briefly: in vitro enzyme assay to detect the production of urea directly proportional to the activity of Arginase II. Further: in the data most compounds retested in dose-response had high values. Format: functional. The following applies: 33.3 µM.

Experiment [5] addresses T3, Proteasome subunit beta (Trypanosoma cruzi) (UniProt O96673).
T3 sequence (whole entry): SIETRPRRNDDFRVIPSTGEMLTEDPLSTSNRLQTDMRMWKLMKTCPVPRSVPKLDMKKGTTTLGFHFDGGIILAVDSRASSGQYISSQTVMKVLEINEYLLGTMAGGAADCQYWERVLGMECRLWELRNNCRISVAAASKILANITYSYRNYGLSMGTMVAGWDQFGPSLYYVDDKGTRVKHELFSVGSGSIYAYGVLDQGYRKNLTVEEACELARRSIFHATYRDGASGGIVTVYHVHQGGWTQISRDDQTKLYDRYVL
The experiment in a line: Trypanosoma cruzi proteasome chymotrypsin-like activity (TcProtChymo) assay. Further: in the data most compounds retested in dose-response had high values. The settings on record: 9.37 µM. Type of experiment: functional.

For another experiment, the species on record is Homo sapiens. The experiment in a line: To identify inhibition of the IFN signalling (Jak-Stat) pathway via expression of an eGFP reporter gene under the control of an IFN-stimulated response element (ISRE) containing MxA promoter. Type of experiment: functional. The following applies: 30 µM.
In experiment [6] the target is T4, Tyrosyl-tRNA synthetase, putative (Trypanosoma cruzi (strain CL Brener)) (UniProt Q4DSP6).
T4 sequence (whole entry): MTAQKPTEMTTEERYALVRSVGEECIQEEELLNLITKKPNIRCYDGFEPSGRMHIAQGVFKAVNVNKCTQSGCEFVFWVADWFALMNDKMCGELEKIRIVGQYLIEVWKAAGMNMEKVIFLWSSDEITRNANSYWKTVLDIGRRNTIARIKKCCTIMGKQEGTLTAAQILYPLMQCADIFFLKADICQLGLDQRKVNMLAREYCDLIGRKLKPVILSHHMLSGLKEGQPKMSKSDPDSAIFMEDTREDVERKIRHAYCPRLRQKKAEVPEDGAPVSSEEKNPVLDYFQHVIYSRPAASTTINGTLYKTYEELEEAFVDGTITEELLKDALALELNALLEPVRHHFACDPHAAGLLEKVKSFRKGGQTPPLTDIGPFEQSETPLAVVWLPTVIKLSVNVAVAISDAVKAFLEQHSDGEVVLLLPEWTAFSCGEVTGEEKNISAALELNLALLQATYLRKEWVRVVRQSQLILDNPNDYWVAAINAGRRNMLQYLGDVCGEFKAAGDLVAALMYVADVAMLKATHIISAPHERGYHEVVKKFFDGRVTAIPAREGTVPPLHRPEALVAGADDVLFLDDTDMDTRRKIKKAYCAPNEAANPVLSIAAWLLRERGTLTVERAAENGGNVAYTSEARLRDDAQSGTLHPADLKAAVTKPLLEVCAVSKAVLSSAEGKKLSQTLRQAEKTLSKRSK
The experiment in a line: Trypanosoma cruzi tyrosyl tRNA synthetase (TcYRS) _High Tyrosine SOP. Further: in the data most compounds retested in dose-response had high values. The settings on record: 30 µM. Format: functional.

Experiment [7] has as its target T4, Tyrosyl-tRNA synthetase, putative (Trypanosoma cruzi (strain CL Brener)). The experiment in a line: Trypanosoma cruzi tyrosyl tRNA synthetase (TcYRS) SOP. Type of experiment: functional. The following applies: 30 µM.
The target in experiment [8] is Chromo domain-containing protein 1 (Saccharomyces cerevisiae (strain ATCC 204508 / S288c) (Baker's yeast)) (UniProt P32657). Briefly: ScCHD-1 Enzyme Inhibition Assay. Further: in the data most compounds retested in dose-response had high values. The settings on record: 30 µM. Type of experiment: functional.
Chain of Chromo domain-containing protein 1 (Saccharomyces cerevisiae (strain ATCC 204508 / S288c) (Baker's yeast)) (P32657 whole entry, the tested form may be a part): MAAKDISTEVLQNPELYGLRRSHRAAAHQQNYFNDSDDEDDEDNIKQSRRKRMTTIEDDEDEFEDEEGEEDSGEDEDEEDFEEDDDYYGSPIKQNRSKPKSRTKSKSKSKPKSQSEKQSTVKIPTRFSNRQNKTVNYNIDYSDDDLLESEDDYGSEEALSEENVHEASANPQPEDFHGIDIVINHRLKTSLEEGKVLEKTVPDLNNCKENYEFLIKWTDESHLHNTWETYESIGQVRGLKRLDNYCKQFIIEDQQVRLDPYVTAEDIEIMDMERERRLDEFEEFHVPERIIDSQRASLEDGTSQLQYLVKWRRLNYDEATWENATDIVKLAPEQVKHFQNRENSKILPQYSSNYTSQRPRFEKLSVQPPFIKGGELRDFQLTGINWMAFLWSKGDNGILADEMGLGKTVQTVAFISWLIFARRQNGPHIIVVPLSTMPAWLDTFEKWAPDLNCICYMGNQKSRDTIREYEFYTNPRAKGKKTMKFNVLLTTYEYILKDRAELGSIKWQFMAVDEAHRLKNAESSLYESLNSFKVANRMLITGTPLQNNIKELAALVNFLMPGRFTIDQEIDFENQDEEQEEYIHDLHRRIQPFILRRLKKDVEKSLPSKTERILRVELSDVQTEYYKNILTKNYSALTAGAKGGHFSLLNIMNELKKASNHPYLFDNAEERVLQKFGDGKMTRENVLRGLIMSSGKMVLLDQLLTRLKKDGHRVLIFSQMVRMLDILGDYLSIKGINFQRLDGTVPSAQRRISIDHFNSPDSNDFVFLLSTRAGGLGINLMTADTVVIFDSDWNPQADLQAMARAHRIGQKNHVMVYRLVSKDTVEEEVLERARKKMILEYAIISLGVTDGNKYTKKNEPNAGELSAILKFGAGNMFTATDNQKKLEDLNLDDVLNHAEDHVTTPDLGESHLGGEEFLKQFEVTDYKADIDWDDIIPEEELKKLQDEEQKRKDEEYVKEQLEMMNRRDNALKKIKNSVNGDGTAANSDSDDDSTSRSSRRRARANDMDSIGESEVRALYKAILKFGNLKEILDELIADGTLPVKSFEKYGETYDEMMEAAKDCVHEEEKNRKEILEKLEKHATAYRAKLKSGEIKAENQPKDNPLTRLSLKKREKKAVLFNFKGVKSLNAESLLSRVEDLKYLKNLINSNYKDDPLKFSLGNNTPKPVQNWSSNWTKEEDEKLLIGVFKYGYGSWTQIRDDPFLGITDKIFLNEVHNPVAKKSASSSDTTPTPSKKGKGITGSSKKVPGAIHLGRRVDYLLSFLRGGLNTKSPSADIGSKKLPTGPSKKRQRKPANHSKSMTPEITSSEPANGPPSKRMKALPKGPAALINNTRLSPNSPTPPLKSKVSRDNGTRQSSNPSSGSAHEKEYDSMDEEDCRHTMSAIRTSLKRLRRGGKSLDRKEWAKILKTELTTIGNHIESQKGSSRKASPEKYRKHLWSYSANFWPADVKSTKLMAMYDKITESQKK

For part of these data: Measured potencies and affinities stand elsewhere.

Chain of Protein translocase subunit SecA (Escherichia coli (strain K12)) (P10408 whole entry): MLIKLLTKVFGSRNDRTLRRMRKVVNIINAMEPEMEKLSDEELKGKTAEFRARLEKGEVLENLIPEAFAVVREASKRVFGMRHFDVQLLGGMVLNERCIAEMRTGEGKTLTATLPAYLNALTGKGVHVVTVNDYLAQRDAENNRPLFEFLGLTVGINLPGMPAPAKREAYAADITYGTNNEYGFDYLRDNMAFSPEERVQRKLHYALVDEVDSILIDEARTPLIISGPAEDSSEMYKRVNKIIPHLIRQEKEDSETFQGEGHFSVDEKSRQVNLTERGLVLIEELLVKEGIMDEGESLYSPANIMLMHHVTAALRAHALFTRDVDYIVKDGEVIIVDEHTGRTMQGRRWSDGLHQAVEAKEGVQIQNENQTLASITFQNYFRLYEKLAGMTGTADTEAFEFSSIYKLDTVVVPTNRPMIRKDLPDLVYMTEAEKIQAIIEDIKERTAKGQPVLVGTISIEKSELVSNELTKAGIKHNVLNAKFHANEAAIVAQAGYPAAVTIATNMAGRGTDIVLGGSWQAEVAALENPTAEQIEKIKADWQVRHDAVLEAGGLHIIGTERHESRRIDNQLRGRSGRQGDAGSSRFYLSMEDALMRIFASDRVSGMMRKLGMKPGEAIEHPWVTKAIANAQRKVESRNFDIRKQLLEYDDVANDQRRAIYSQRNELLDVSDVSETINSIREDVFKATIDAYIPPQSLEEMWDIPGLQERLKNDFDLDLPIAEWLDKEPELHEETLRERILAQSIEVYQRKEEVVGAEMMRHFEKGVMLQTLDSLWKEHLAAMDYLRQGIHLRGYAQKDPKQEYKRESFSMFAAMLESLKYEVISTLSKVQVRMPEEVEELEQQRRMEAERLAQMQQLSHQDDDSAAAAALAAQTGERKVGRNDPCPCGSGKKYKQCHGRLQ

Take `Cc1ccc(C(=O)N2C[C@H]3CCC[C@@]3(COCc3cccnc3)C2)s1`: the Percent Effect in experiment [1] was -4.31%; in [2] it was 6.49%; in experiment [3] it was -5.03%; in the experiment on Trypanosoma cruzi, -4.38%; in experiment [4] it was 1.22%; in [5], 15.4%. In addition, the Percent Effect in the experiment filed under Homo sapiens turned out to be 3.36%; in [6] it was 5.79%; in experiment [7] it was 5.13%; in experiment [8] it was 5.28%.
`Cc1cc(NC(=O)CCN(CC2CCOC2)C2CC2)no1` (stereo not given): the Percent Effect is -3.2% in experiment [1]; 21.3% in experiment [2]; -0.377% in [3]; 1.21% in the experiment with Trypanosoma cruzi; -2.22% in [4]; 10.3% in experiment [5]. The Percent Effect was 8.07% in the experiment filed under Homo sapiens, 3.68% in experiment [6], 15.4% in experiment [7] and -13.2% in experiment [8].
As to `O=C(C1CC1)N1CC[C@H](O)[C@@H]1Cc1ccccc1`, the Percent Effect is -7.5% in experiment [1]; 3.9% in experiment [2]; -3.5% in experiment [3]; -0.75% in the experiment with Trypanosoma cruzi; 1.37% in experiment [4]; 1.8% in experiment [5]. In addition, the Percent Effect is -8.68% in the experiment listed under Homo sapiens, 2.9% in experiment [6], 2.5% in [7] and -12.8% in experiment [8].
With `COc1ccc(C[C@H]2CN(C(=O)c3ccncc3)CC[C@@H]2OC)cc1`, the Percent Effect in [1] is -3.87%; in [2], 11.7%; in [3], 0.155%; in the experiment with Trypanosoma cruzi, -6.57%; in experiment [4], -11.4%; in experiment [5], 6.61%. Besides, the Percent Effect in the experiment filed under Homo sapiens is 11.4%; in [6], -2.9%; in [7] it was -2.5%; in [8], -10.3%.
As for `CCc1nc(C2CCCN2C(=O)c2ccoc2C)no1` (stereo not given), the Percent Effect in [1] was 2.59%; in experiment [2], -2.56%; in experiment [3], 10.5%; in the experiment with Trypanosoma cruzi it was 0.469%; in experiment [4] it was 5.74%; in experiment [5], 2.3%. Moreover, the Percent Effect was 17.4% in the experiment filed under Homo sapiens, -0.478% in [6], -18.1% in experiment [7] and 0.101% in experiment [8].
Take `Cc1cc(C)n(CC2CCCCN2C(=O)c2ccc3c(c2)OCO3)n1` (stereo not given): the Percent Effect in experiment [1] is -0.864%; in experiment [2], 5.33%; in experiment [3], -0.84%; in the experiment with Trypanosoma cruzi, -6.22%; in [4], 1.33%; in [5], 7.38%. Moreover, the Percent Effect in the experiment filed under Homo sapiens was 8.9%; in experiment [6] it was 2.63%; in [7], 10.3%; in experiment [8], -0.951%.
Turning to `CC(C)(C)C(O)CN1CCN(C(=O)c2cccc3[nH]ncc23)CC1` (stereo not given), the Percent Effect in experiment [1] is -8.1%; in experiment [2] it was 20.5%; in experiment [3] it was -18.1%; with Trypanosoma cruzi, 4.41%; in experiment [4], -0.41%; in experiment [5], 20.4%. Further, the Percent Effect stood at 1.83% in the experiment filed under Homo sapiens, 3.35% in experiment [6], 22.9% in experiment [7] and 22.1% in [8].
As to `Cc1nc(N2CCCC2)nc2c1CN(C(=O)N1CCOCC1)CC2`, the Percent Effect was -4.38% in experiment [1]; 14.3% in experiment [2]; 1.78% in experiment [3]; 0.75% in the experiment on Trypanosoma cruzi; 3.2% in [4]; 15.9% in experiment [5]. In addition, the Percent Effect in the experiment filed under Homo sapiens is 1.81%; in experiment [6], 10.6%; in experiment [7], 15%; in experiment [8] it was -9.99%.
For `CN1CCC/C1=N\S(=O)(=O)c1ccc(NC(=O)CCc2cccs2)cc1`, the Percent Effect is 2.31% in experiment [1]; 20.8% in experiment [2]; 5.99% in experiment [3]; 2.05% in the experiment with Trypanosoma cruzi; 12.1% in experiment [4]; 5.79% in [5]. Also, the Percent Effect was 16.7% in the experiment listed under Homo sapiens, 7.84% in experiment [6], 28.2% in experiment [7] and -8.39% in experiment [8].
On to `Cc1ccc(Cl)cc1N1CCC(CNC(=O)CC(F)(F)F)C1` (stereo not given), for which the Percent Effect was -3.87% in experiment [1]; -2.56% in experiment [2]; -7.65% in experiment [3]; -2.54% in the experiment with Trypanosoma cruzi; 1.23% in [4]; 7.25% in experiment [5]. Further, the Percent Effect was 38.9% in the experiment filed under Homo sapiens, -0.478% in [6], -3.61% in [7] and 0.808% in [8].
In the case of `Cc1noc(C)c1CN(C)C(=O)NC1CCN(c2ncccn2)CC1`, the Percent Effect in [1] is -4.16%; in [2] it was 10.3%; in experiment [3], -17.2%; in the experiment on Trypanosoma cruzi, 11.7%; in experiment [4], -0.82%; in experiment [5] it was 9.64%. Further, the Percent Effect was 13.1% in the experiment filed under Homo sapiens, 5.26% in experiment [6], 20.5% in [7] and -9.27% in [8].
`Cc1nn(-c2ccccc2)c(C)c1CNC1CCc2ncnn2C1` (stereo not given): the Percent Effect in experiment [1] was -0.655%; in [2], 10.3%; in experiment [3], 7.05%; with Trypanosoma cruzi it was 4.79%; in [4], 8.2%; in experiment [5], 7.93%. Further, the Percent Effect in the experiment listed under Homo sapiens was -12.2%; in experiment [6], 7.18%; in experiment [7], 22.9%; in experiment [8], -3.12%.
